From PubChem
Hits are enriched below; roughly 2% of the tested compounds scored in any of these assays.
CHT allo act: human CHT allosteric activation; Q9GZV3; CHT-expressing cells, membrane potential dye, choline EC20; stronger effect = higher value; LV-AA mutant CHT in HEK293 cells; B-score at 10 µM; 310,000 tested, 0.49% active; AID 488977;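 active means initial fluorescence not abnormally high and integrated response B-score, plate-corrected, over 3 SD above library mean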
Target sequence (Q9GZV3 whole entry, looked up): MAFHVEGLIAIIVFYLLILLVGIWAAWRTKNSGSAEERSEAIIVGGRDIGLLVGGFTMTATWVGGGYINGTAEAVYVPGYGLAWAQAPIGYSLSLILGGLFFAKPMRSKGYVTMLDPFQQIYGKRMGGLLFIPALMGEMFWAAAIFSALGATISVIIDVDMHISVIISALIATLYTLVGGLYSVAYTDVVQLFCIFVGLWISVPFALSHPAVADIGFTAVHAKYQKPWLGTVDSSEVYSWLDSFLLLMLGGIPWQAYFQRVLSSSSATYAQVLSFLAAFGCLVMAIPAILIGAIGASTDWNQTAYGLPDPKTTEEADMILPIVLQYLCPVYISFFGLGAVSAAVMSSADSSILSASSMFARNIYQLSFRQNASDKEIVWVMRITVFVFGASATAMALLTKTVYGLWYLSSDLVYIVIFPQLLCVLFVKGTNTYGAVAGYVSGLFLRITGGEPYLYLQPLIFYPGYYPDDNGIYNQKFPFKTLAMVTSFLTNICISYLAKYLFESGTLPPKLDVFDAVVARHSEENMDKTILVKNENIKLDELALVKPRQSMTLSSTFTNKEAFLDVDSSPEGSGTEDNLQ
CHT inh: inhibitors of human choline transporter CHT | B-score at 10 µM | CHT-expressing cells, membrane potential dye, choline response; stronger effect = lower value | 310,000 tested, 0.86% active;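 active means B-score over 3 SD under the library average, and starting fluorescence ratio not unusually high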;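 further: choline stimulus applied at its EC90 after an EC20 pre-addition; B-score computed on integrated fluorescence ratio after choline addition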
EP2 mod: modulators of human EP2 prostaglandin E2 receptor | P43116 | EP2-expressing cells, cAMP HTRF FRET, PGE2 co-stimulation | induction, % at 25 µM | 260,000 tested, 0.83% active | AID 940;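 active means compounds whose cAMP rise, as percent of the full-agonist control response, exceeds 60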;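 further: rat C6 glioma line stably carrying human EP2 under a CMV promoter; the protocol text gives 20 µM as final concentration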
EP2 antag: inhibitors of human EP2 prostaglandin E2 receptor; C6 glioma cells expressing human EP2, cAMP TR-FRET; cells stimulated with saturating PGE2; inhibition, % at 25 µM; 260,000 tested, 0.52% active;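 active means percent inhibition above 40 after rounding to a whole number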;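 further: rat C6 glioma host cells with rolipram phosphodiesterase inhibitor present; the protocol text gives 20 µM as final concentration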
Numbers stand for hits; 0 = inactive; - = not tested or not shown; ! = not confirmed by another sample.

SMILES	CHT allo act	CHT inh	EP2 mod	EP2 antag
Cc1cccc2cc(C(c3nnnn3C3CCCCC3)N3CCc4ccccc43)c(=O)[nH]c12 (stereo unspecified)	-	-	108.1	0
CC1CCN(CC[S-])CC1.O.O.[Cl][Pt]	-	-	0	97
Cc1nn(-c2ccccc2)c(C)c1/C=N/NC(=O)c1cc(C23CC4CC(CC(C4)C2)C3)[nH]n1	0	-8.5	0	0
CC(Cc1ccc2c(c1)OCO2)CN(CCO)Cc1cccnc1 (stereo unspecified)	-	-	0	0
O=C(C[C@@H]1C=Cc2ccccc2N1C(=O)c1ccccc1)c1ccccc1	-	-	0	59
CCOC(=O)c1ccc(NC(=O)CSc2nnc(-c3ccco3)n2CC)cc1	-	-	0	0
COc1cc(C2C(C#N)=C(N)Oc3n[nH]c(C)c32)ccc1OCC(=O)Nc1ccccc1C (stereo unspecified)	-	-	0	0
COC(=O)c1cc2ccccn2c2c(C(=O)OC)c(C(=O)OC)cc1-2	0	0	0	41
O=C(c1nccs1)C1CCN(C(=O)c2ccc(OC3CSC3)cc2)CC1	-	-	0	-
COc1ccc(/C=C/C(=O)NC(=S)Nc2ccc(S(=O)(=O)Nc3nccnc3OC)cc2)cc1	0	0	0	40.4
Cc1nn(CC(=O)O)c(=O)c2cc3ccsc3n12	-	-	0	0
CC1(C)C2CCC1(CS(=O)(=O)N1CCOCC1)C(=O)C2 (stereo unspecified)	0	0	0	96.3
COc1cccc(-c2cc(-c3cccnc3)c(C#N)c(N)n2)c1	0	0	0	0
O=C(Nc1ccc(F)cc1)N1CCC(c2ncncc2-c2ccncc2)CC1	-	-	0	-
NC(N)=N/N=C/c1ccc(OCc2ccc(Cl)cc2)cc1	0	0	0	63.9
COc1cc2c3cc1Oc1c(OC)c(OC)cc4c1[C@@H](Cc1ccc(O)c(c1)Oc1ccc(cc1)C[C@@H]3N(C)CC2)CN(C)C4	-	-	0	48.3
O=C(NCc1ccco1)c1ccc(-c2ccccc2Cl)o1	0	0	0	59.9!
COc1cc(CN2CCc3c(nc(N4CCCCC4)[nH]c3=O)C2)ccc1O	-	-	0	-
CCc1c(C)sc2nc(C(C)C)n3c(=O)n(Cc4ccncc4)nc3c12	-	-	61.4	-
COc1ccc2c(c1)C(O)CC1(CCN(CC(O)c3ccccc3)CC1)O2 (stereo unspecified)	-	-	0	0
CC(C)C(=O)N1CCN(c2ccc(NC(=O)COc3ccccc3[N+](=O)[O-])cc2)CC1	0	0	0	44.3
O=S(=O)(c1ccc(F)cc1)N1CCC(O)(c2ccccn2)CC1	-	-	0	-
O=C(Nc1ccc(S(=O)(=O)NCc2ccco2)cc1)c1ccccc1F	-	-	0	0
CCc1c(C)sc(NC(=O)c2cccs2)c1C(=O)OC(C)C	0	0	0	0
Cc1ccc(-n2nc3c(=O)n(C(C)C(=O)NCCc4cccs4)nc(C)c3c2C)cc1 (stereo unspecified)	0	-5.54	-	-
SMILES	CHT allo act	CHT inh	EP2 mod	EP2 antag
COC(=O)c1cc2sccc2n1Cc1ccc(C)cc1	0	0	64	0
O=S(=O)(c1ccc(-n2cnnn2)cc1)N(C1CCCCC1)C1CCCCC1	0	0	64.4	0
COc1ccc(Nc2cnn(-c3nc4ccccc4s3)c(=O)c2Cl)cc1	0	0	0	60.9
Cc1ccc(NC2=C/C(=N\S(=O)(=O)c3cccs3)c3ccccc3C2=O)c(C)c1	0	0	0	44.1
O=C1CN(C(=O)COC(=O)c2ccccc2O)c2ccccc2N1	0	0	0	0
COc1ccc(CNC(=O)C2CCN(c3nc4ccccc4n3C)CC2)cc1	-	-	0	0
CCc1cc2cc3c(cc2nc1SCC(=O)Nc1cc(C)on1)OCO3	0	0	73!	0
COc1ccc(-c2[nH]ncc2N=Nc2cc(C)cc(C)c2)cc1	0	0	0	0
Cc1ccnc2nc(C(=O)NC3=NCCS3)nn12	0	0	0	0
CC(CCc1ccc(O)cc1)NCCC(c1ccccc1)c1ccccc1 (stereo unspecified)	0	0	-	-
O=C(Cc1ccc(Br)cc1)c1ccc(O)cc1O	0	-6.7	0	0
CCc1nnc(NS(=O)(=O)c2ccc(NC(=O)c3ccc(S(=O)(=O)N(CC)CC)cc3)cc2)s1	0	0	-	-
CC(=O)O[C@H]1CC[C@@]2(C)C(=CC[C@H]3[C@H]2CC[C@]2(C)[C@@H]4[C@@H](C)[C@]5(CC[C@H](C)CN5)O[C@@H]4C[C@@H]32)C1	-	-	0	45.1
O=c1[nH]c2cc3c(cc2cc1C(c1nnnn1C1CCCC1)N1CCCCCC1)OCCO3 (stereo unspecified)	-	-	80.8	0
O=c1oc2ccccc2c2c1ncn2CCN1CCOCC1	0	0	0	0
COc1ccc(-c2nnc(SCC(=O)c3ccc(C)cc3)o2)cc1OC	-	-	0	0
COc1ccc(S(=O)(=O)N(CC(=O)N2CCN(C)CC2)c2ccc(Cl)cc2)cc1	-	-	0	0
CCN1/C(=C/c2ccc3cc(C)ccc3[n+]2C)Sc2ccc3sccc3c21	-	-	0	45
CCCNC(=O)C1CCN(C(=O)c2ccc(OC)cc2)CC1	-	-	0	0
O=C(Nc1ccc(Br)cc1)C1CCCN(c2ncccn2)C1 (stereo unspecified)	-	-	0	0
O=C(COc1ccc(-c2ccccc2)cc1)N1CCOCC1	-	-	0	0
Cc1cc(O)cc(C)c1Cl	0	0	0	0
Cc1cc2cc3c(cc2nc1SCC(=O)NC1CCCCC1)OCO3	-	-	0	0
CCCCCc1ccc(OCCOCCn2c[n+](C)c3ccccc32)c(CCCCC)c1	-	-	0	0
CN1c2cccc3cccc(c23)N(C)C1c1cccs1	0	0	64.4	0
SMILES	CHT allo act	CHT inh	EP2 mod	EP2 antag
CC(=O)CSc1nnc2c3ccccc3nc(C(C)(C)C)n12	0	0	60.8	0
N#Cc1ccsc1NC(=O)c1ccc(Cl)c([N+](=O)[O-])c1	0	-8.74	0	0
Cc1ccc(-n2nnnc2SCC(=O)Nc2nc3ccccc3s2)cc1C	-	-	0	0
CSc1nc(Cc2ccccc2)nc2ccccc12	0	0	62.1	0
COCCn1nnnc1C(c1cc2cc(C)cc(C)c2[nH]c1=O)N1CC=C(c2ccc(F)cc2)CC1 (stereo unspecified)	-	-	0	0
Cc1cccc(Nc2nc(N)c([N+](=O)[O-])c(N3CC(C)CC(C)C3)n2)c1 (stereo unspecified)	0	0	63	0
COc1cc(NS(=O)(=O)c2ccc(NC(=S)NC(=O)/C=C/c3ccc(OC)c(OC)c3)cc2)ncn1	0	0	0	0
COc1ccccc1NC(=S)N(Cc1cccs1)Cc1cc2cccc(C)c2[nH]c1=O	-	-	0	0
Cc1cc(C(=O)Nc2nc3ccccc3s2)c2ccccc2n1	-	-	0	0
Cc1cccc(Nc2nc(N)c([N+](=O)[O-])c(N3CC(C)OC(C)C3)n2)c1 (stereo unspecified)	0	0	-	-
CC(=O)Nc1ccc(NC(=O)CSc2nc(C3CCCCC3)nc3ccccc23)cc1	-	-	0	0
COC(=O)c1c(C)nc2c(c(SC)nn2-c2ccccc2)c1N	0	0	63.3	0
CCN1/C(=C/c2ccc3ccccc3[n+]2C)Sc2cc(C)ccc21	-	-	0	52
O=Cc1ccc(OCc2cccc(C(F)(F)F)c2)cc1O	0	0	62.7	0
COc1cccc(C2=CC(c3ccc(N(C)C)cc3)n3ncnc3N2)c1 (stereo unspecified)	0	-9.27	0	0
COc1ccccc1-n1c(C)nnc1SCC(=O)Nc1ccc(C)c(Cl)c1	-	-	0	0
CC(C)OCCCNC(=O)c1ccc2c(c1)C1C3CCC(C3)C1C(c1ccccc1)N2 (stereo unspecified)	-	-	0	0
Nc1ccc(N=Nc2c(S(=O)(=O)O)cc3ccccc3c2S(=O)(=O)O)cc1	-	-	0	40.5
